According to PubChem BioAssay AID2625 (National Center for Advancing Translational Sciences (NCATS), 2010):
Inconclusive results are not listed. Activity calls are given as the source filed them. The call rests on the fitted dose curve; in most records, active means well fitted curve in the direction sought with a large enough effect; inconclusive means small, poorly fitted or top-dose-only effect, or effect the other way, or another doubt; inactive means no such curve, though single readings can be large or run the other way.

biological target: Pyruvate kinase PKLR (Homo sapiens) (UniProt P30613); assay: Secondary LDH Assay for Activators of Human Liver Pyruvate Kinase: for Probe SAR; settings: purified hPK-L, LDH-coupled NADH fluorescence kinetic; series mostly up to 58.2 µM
Description: NIH Chemical Genomics Center [NCGC]
Matthew G. Vander Heiden, M.D., Ph.D. [Harvard Medical School, 77 Avenue Louis Pasteur, Boston, MA 02115]
Human pyruvate kinase liver (hPK-L)enzyme was supplied as a highly purified (>95% pure) preparation from Harvard Medical School and a secondary assay was used to evaluate compounds. This assay couples the formation of pyruvate from hPK-R using lactate dehydrogenase (LDH) and NADH. The depletion of NADH is followed in a fluorescent-based kinetic assay that follows the formation of pyruvate to lactate, as catalyzed LDH. Pyruvate kinase substrates, PEP and ADP, were present in the assay at 0.1 mM and 4 mM respectively. In this kinetic assay initial rates were determined by following the fluorescence of NADH depletion.
NCGC Assay Protocol Summary:
Three uL of substrate mix (final concentration, 50 mM Tris-Cl pH 8.0, 200 mM KCl, 15 mM MgCl2, 0.1 mM PEP, 4.0 mM ADP, and 0.2 mM NADH) was dispensed into black-solid 1536 well plates. 23 nL of compounds were delivered by a pin tool and 1 uL of enzyme mix (final concentrations, 10 nM hPK-L and 1 uM of LDH) was added. Plates were immediately placed in ViewLux (Perkin Elmer) and NADH fluorescence was determined at 30 second exposure intervals for between 3 and 6 minutes. Data were normalized to the uninhibited and EC100 activation using known activators such as fructose-bis-phosphate.

Sequence of Pyruvate kinase PKLR (Homo sapiens) (P30613 whole entry, looked up): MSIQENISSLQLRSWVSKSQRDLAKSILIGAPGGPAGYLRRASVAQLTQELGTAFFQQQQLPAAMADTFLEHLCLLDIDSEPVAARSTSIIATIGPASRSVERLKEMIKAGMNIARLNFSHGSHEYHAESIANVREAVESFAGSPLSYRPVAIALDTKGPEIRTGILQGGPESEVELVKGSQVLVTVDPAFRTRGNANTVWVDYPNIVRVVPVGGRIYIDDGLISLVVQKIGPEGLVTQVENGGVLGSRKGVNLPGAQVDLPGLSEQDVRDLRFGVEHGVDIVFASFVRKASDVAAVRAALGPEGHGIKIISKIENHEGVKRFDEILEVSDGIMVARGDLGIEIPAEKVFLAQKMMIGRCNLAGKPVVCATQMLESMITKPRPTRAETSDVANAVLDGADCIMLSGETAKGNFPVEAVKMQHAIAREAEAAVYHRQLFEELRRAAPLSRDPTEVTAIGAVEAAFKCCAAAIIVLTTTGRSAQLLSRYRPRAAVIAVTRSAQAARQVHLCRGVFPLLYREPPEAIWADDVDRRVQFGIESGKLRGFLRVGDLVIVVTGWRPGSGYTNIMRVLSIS

outcome, inactive:
CCNc1cccc(S(=O)(=O)N2CCN(S(=O)(=O)c3ccc4c(c3)OCCO4)CC2)c1, Cc1ccc(NC(=O)c2ccc3c(c2)CCC(=O)N3)cc1C, O=C1c2ccccc2C(=O)N1Cc1cccnc1, O=S1(=O)N=C(Oc2ccc(Cl)cc2)c2ccccc21, Cc1ccc(Cl)cc1NS(=O)(=O)c1cc2c(cc1F)NC(=O)CC2, O=S1(=O)N=C(Oc2ccccc2Cl)c2ccccc21, Cc1ccccc1Nc1c(-c2ccc(Cl)s2)nc2ccccn12, CSc1cc2c(s1)c1cnn(Cc3cccc(O)c3)c(=O)c1n2C, Cc1nc(-c2ccc(S(=O)(=O)Nc3ccc(C)c(C)c3)s2)cs1, Cc1cccc(OC2=NS(=O)(=O)c3ccccc32)c1, O=C1CCc2cc(S(=O)(=O)Nc3ccc4c(c3)CCC4)ccc2N1, Cc1ccc(NS(=O)(=O)c2cc3c(cc2N2CCCCC2)NC(=O)CC3)cc1C, CC(=O)Nc1ccc(S(=O)(=O)Nc2ccc(C)c(C)c2)cc1, Cc1ccc(NS(=O)(=O)c2cc3c(cc2N2CCC2)NC(=O)CC3)cc1C, Cc1ccc(NS(=O)(=O)c2ccc(N3CCCC3=O)cc2)cc1C, Cc1ccc(NS(=O)(=O)c2cc3c(cc2/C=C/c2ccccc2)NC(=O)CO3)cc1C, O=C1c2ccccc2C(=O)N1Cc1ccccc1, CN(C)c1cccc(S(=O)(=O)N2CCCN(S(=O)(=O)c3ccc4c(c3)OCCO4)CC2)c1, COc1cccc(NS(=O)(=O)c2ccc3c(c2)CCC(=O)N3)c1, COc1ccc(OC2=NS(=O)(=O)c3ccccc32)cc1, COc1ccc(S(=O)(=O)Nc2ccc(C)c(C)c2)cc1, Nc1cccc(S(=O)(=O)N2CCCN(S(=O)(=O)c3ccc4c(c3)OCCO4)CC2)c1, Cc1cc(N2C(=O)c3ccccc3C2=O)n[nH]1, Cc1ccc(NS(=O)(=O)c2cc3c(cc2Cl)CCC(=O)N3)cc1C, CNc1cccc(S(=O)(=O)N2CCCN(S(=O)(=O)c3ccc4c(c3)OCCO4)CC2)c1, O=C1CCc2cc(S(=O)(=O)Nc3ccc(-c4ccccc4)cc3)ccc2N1, COc1ccc(NS(=O)(=O)c2ccc3c(c2)CCC(=O)N3)cc1, Cc1ccc(NS(=O)(=O)c2cc3c(cc2-c2ccco2)NC(=O)CO3)cc1C, CC(C)Nc1cccc(S(=O)(=O)N2CCCN(S(=O)(=O)c3ccc4c(c3)OCCO4)CC2)c1, Cc1ccc(NS(=O)(=O)c2cc3c(cc2F)NC(=O)CC3)cc1Cl, O=S1(=O)N=C(Oc2cccc(Cl)c2)c2ccccc21, Cc1ccc(C)c(OC2=NS(=O)(=O)c3ccccc32)c1, Cc1ccc(NS(=O)(=O)c2ccc3c(c2)CC(=O)N3C)cc1C, Cc1ccc(NS(=O)(=O)c2cccc(F)c2)cc1C, O=C1c2ccccc2C(=O)N1c1ccccn1, Cc1ccc(NS(=O)(=O)c2ccc3c(ccn3C)c2)cc1C, CN=c1nc(-c2ccccc2)n(-c2ccccc2)s1, O=C1CCc2cc(S(=O)(=O)Nc3cccc(Cl)c3)ccc2N1, Cc1ccc(NS(=O)(=O)c2ccc3c(c2)N(C)C(=O)CO3)cc1C, O=C1CCc2cc(S(=O)(=O)Nc3cc(F)cc(Cl)c3)c(F)cc2N1
